Results reported in PubChem BioAssay (Tox21).
Inconclusive results are not listed. Values without a mark were called inactive. Active and inactive are the calls of the source. Calls follow the shape of the dose curve; as a rule, active = well fitted activation curve with a large enough effect in the repeat runs; inconclusive = weak or mixed curves; inactive = no such curve, though single readings can be large or run the other way.

The compounds below were run against Aryl hydrocarbon receptor (Homo sapiens) (UniProt P35869) (assay: qHTS assay to identify small molecule that activate the aryl hydrocarbon receptor (AhR) signaling pathway (AID 743085; also: nearly all actives have a fitted effect of over 15% in size;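 as to activation: HG2L7.5c1 human HepG2 liver cells with stably integrated DRE-driven firefly reporter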)). Settings: HepG2 AhR-luc (HG2L7.5c1), luciferase, 24 h; series mostly up to 70.3 µM; activation: at the top concentration.
Chain of Aryl hydrocarbon receptor (Homo sapiens) (P35869 whole entry, looked up): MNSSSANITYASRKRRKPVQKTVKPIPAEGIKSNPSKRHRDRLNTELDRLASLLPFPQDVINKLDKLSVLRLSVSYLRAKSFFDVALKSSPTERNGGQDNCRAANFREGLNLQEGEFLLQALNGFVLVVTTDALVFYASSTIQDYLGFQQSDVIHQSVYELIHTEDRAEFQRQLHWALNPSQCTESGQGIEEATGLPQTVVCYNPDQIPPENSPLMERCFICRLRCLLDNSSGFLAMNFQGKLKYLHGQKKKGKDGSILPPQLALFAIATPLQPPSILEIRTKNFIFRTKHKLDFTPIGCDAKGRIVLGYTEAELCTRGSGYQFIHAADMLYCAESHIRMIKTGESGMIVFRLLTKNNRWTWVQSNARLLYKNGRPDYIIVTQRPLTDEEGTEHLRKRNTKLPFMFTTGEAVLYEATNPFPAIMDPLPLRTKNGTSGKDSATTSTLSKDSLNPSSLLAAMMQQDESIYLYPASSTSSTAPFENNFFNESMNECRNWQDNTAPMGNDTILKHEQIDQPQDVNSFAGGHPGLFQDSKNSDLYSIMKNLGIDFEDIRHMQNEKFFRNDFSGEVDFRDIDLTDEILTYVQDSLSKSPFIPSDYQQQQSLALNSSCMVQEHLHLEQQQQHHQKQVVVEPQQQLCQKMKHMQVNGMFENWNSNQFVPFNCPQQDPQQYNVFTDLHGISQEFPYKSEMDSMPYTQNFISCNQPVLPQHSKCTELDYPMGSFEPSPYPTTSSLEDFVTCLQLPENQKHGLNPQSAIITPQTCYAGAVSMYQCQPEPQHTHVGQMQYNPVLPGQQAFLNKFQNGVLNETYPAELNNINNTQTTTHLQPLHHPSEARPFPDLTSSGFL
From the text: U.S. Tox21 Program National Center for Advancing Translational Sciences [NCATS] NIH Chemical Genomics Center [NCGC] U.S. Environmental Protection Agency [EPA] National Institutes of Environmental Health Sciences [NIEHS] National Toxicology Program [NTP] U.S. Food and Drug Administration [FDA] Tox21 Assay overview: The Aryl hydrocarbon Receptor (AhR), a member of the family of basic helix-loop-helix transcription factors, is crucial to adaptive responses to environmental changes. AhR mediates cellular responses to environmental pollutants such as aromatic hydrocarbons through induction of phase I and II enzymes but also interacts with other nuclear receptor signaling pathways. A cell based HepG2-AhR-luc assay (HG2L7.5c1 cell line, developed by Dr. Michael S. Denison, University of California at Davis, was used to assess the activation of AhR. HepG2 (human hepatocellular carcinoma) cells were stably transfected with an Ah receptor-responsive firefly luciferase reporter gene plasmid containing 20 dioxin responsive elements and luciferase reporter gene. Increased luciferase activity can be used to identify the compounds that induce AhR activation.
Tox21 Assay Protocol Summary: 4000 cells in 5 uL/well were dispensed into white wall/solid bottom 1536-well plates using a Multidrop Combi (Thermo Fisher Scientific Inc., Waltham, MA) dispenser. After the assay plates were incubated at 37C for 5 h, 23 nL of compound or DMSO vehicle was transferred to the assay plates by a pintool station (Kalypsys, San Diego, CA). The plates were incubated at 37C for 24 hr. After 1 ul/well of CellTiter-Fluor reagent (Promega, Madison, WI) was added into the assay plates using a Flying Reagent Dispenser (FRD) (Aurora Discovery, CA), the assay plates were incubated at 37C for 30 min. The fluorescence intensity in the plates was measured using a ViewLux plate reader (PerkinElmer, Shelton, CT), followed by the addition of 4 uL of ONE-Glo Luciferase Assay reagent (Promega) using an FRD (Aurora Discovery). After the assay plates were incubated at room temperature for 30 min, luminescence intensity was measured using a ViewLux plate reader (Perkin Elmer).
% is scaled to controls: 0 for no effect and ±100 for the full control effect; potency is read from the fitted curve at half-maximal effect.

Compound	activation	Potency
CCN(CC)CCNC(C(=O)OCCC(C)C)c1ccccc1 (stereo not given)	-1.18%	
CCCCCCCCCCCCCCCCCBr	-2.19% [at 32.5 µM]	
O=C(O)/C=C/c1cnc[nH]1	-3.16%	
CCCCCCCCCC=O	-0.945%	
O=C1c2cccc(O)c2C(=O)c2c(O)cc(CO)cc21	-1.29%	
C=C(C)C(=O)OC(C)C	-2.68%	
O=C(c1ccccc1)c1ccc2n1CCC2C(=O)O (stereo not given)	9.62% [at 32.5 µM]	
Cc1ccc(O)c([C@H](CCN(C(C)C)C(C)C)c2ccccc2)c1	-1.07%	
CCCCOC(=O)/C=C\C(=O)OCCCC	-3.7% [at 95 µM]	
CC(=O)O[C@H]1C[C@@H]2CC[C@@H]3[C@H](CC[C@@]4(C)[C@H]3C[C@H]([N+]3(C)CCCCC3)[C@@H]4OC(C)=O)[C@@]2(C)C[C@@H]1N1CCCCC1	-2.69%	
COC(=O)CSc1cc(N=c2sc(=O)n3n2CCCC3)c(F)cc1Cl	0.0762%	
SC1CCCC1	-2.31%	
CC(C)c1ccccc1C(C)C	0.446%	
Cc1cc(O)ccc1N		61.4 µM (active)
S=C(S)NCCNC(=S)S	0.241%	
Oc1ccc2c(c1)OCO2	-0.91%	
COc1ccc(OC)c(OC)c1	-0.552%	
OCCC1CCCCN1 (stereo not given)	-0.604% [at 95 µM]	
NC[C@H]1O[C@H](O[C@H]2[C@H](O)[C@@H](O[C@H]3O[C@H](CO)[C@@H](O)[C@H](N)[C@H]3O)[C@H](N)C[C@@H]2N)[C@H](O)[C@@H](O)[C@@H]1O	0.116% [at 8.47 µM]	
O=c1[nH]cnc2ccccc12	2.45% [at 95 µM]	

Compound	activation	Potency
CC(C)(C)c1cc(O)c(C(C)(C)C)cc1O	-0.0901%	
CN1CCC(=C2c3ccccc3C=Cc3ccccc32)CC1	-0.227%	
O=C(O)c1cccc(N(Cc2cccnc2)c2ccc(OC(F)F)c(OC(F)F)c2)c1	-0.168%	
C1=Cc2ccccc2C1		27.3 µM (active)
CC(=O)N(O)CCCCCNC(=O)CCC(=O)N(O)CCCCCNC(=O)CCC(=O)N(O)CCCCCN	0.179% [at 32.5 µM]	
CN1CCN(C2=Nc3cc(Cl)ccc3Nc3ccccc32)CC1	3.1%	
CC(=O)OC/C=C/c1ccccc1	-0.187%	
CCCCCC/C=C/C=O	1.55%	
Cn1c(NCCN(CCO)CCCc2ccc([N+](=O)[O-])cc2)cc(=O)n(C)c1=O	-0.898%	
CCCCOc1ccc(CC(=O)NO)cc1	3.21% [at 32.5 µM]	
CC[C@H](C)[C@@H](C(=O)O)n1sc2ccccc2c1=O	5.08%	
CCCCOC(=O)c1ccccc1C(=O)OCC(CC)CCCC (stereo not given)	-1.42%	
COC(Cc1ccccc1)OC	0.527%	
CCN(CC)C(C)=O	-2.05% [at 95 µM]	
CN(C)CCCOc1nn(Cc2ccccc2)c2ccccc12	-1.34% [at 32.5 µM]	
CCCC(C)C	-0.612% [at 95 µM]	
C[C@@H](C1=C(CCN(C)C)Cc2ccccc21)c1ccccn1	-0.701%	
O=C(O)Cc1cc(I)c(Oc2ccc(O)c(I)c2)c(I)c1		inactive
CC(C)CCCCCCOC(=O)c1ccc(C(=O)OCCCCCCC(C)C)c(C(=O)OCCCCCCC(C)C)c1	0.378%	
CNCC[C@@H](Oc1ccccc1C)c1ccccc1	-0.353%	
